Data as given in PubChem BioAssay (NCI).
This is part of a sample that, as a whole, favours compounds with a hit. Of some 83,000 tested, about 20% had one in any assay.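 Single-dose data. Exposure time 48 hours. Values below 10 considered active.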 Active and inactive are the calls of the source.

Key:
Assay in all cases: NCI-60 one-dose screen, 48 h (100 = growth as untreated, 0 = no growth, -100 = all killed)
NCI-H23 lung = conditions: 10 µM unless noted
NCI-H226 lung = conditions: 10 µM unless noted
NCI-H322M lung = conditions: 10 µM unless noted
NCI-H460 lung = conditions: 10 µM unless noted
HOP-92 NSCLC = conditions: 10 µM
NCI-H522 lung = conditions: 10 µM
A549/ATCC NSCLC = conditions: 10 µM unless noted
786-0 renal = conditions: 10 µM unless noted
COLO 205 colon = conditions: 10 µM unless noted

Measured: growth

Cc1ccnc2c(NC(C)CCCN)cc(O)c(O)c12 (centres undefined)
inactive: NCI-H23 lung 40.4% | NCI-H226 lung 111% | NCI-H322M lung 75.3% | NCI-H460 lung 115% | HOP-92 NSCLC 47.6% | NCI-H522 lung 12.6% | A549/ATCC NSCLC 94.7% | 786-0 renal 95.1% | COLO 205 colon 77.8%

Cc1nnc(-c2cc3c(ccc4ccccc43)oc2=O)c2cn(-c3ccc(Cl)cc3)nc12
inactive: NCI-H23 lung 86.9% | NCI-H226 lung 92% | NCI-H322M lung 98.8% | NCI-H460 lung 94.5% | HOP-92 NSCLC 85.9% | NCI-H522 lung 81.2% | A549/ATCC NSCLC 95.2% | 786-0 renal 97.5% | COLO 205 colon 111%

O=C(CN1C(=O)NC(c2ccccc2)(c2ccccc2)C1=O)c1ccc(N2CCCC2)cc1
inactive: NCI-H23 lung 72.2% | NCI-H226 lung 90.7% | NCI-H322M lung 97.4% | NCI-H460 lung 103% | HOP-92 NSCLC 73.8% | NCI-H522 lung 64.5% | A549/ATCC NSCLC 77.2% | 786-0 renal 99.6% | COLO 205 colon 103%

Nc1ccc(S(=O)(=O)Nc2cc(F)cc(F)c2)cc1
inactive: NCI-H23 lung 111% | NCI-H226 lung 104% | NCI-H322M lung 114% | NCI-H460 lung 110% | HOP-92 NSCLC 99.9% | NCI-H522 lung 94.9% | A549/ATCC NSCLC 119% | 786-0 renal 99.7% | COLO 205 colon 112%

O=C1C(=O)c2ccccc2C(O)=C1CCCc1ccc(C2CCCC2)cc1
active: NCI-H460 lung 9.54%
inactive: NCI-H23 lung 36.5% | NCI-H226 lung 36.8% | NCI-H322M lung 37.9% | HOP-92 NSCLC 78.2% | NCI-H522 lung 39.2% | A549/ATCC NSCLC 37.9% | 786-0 renal 43.8% | COLO 205 colon 54.7%

c1ccc(-c2cn3ccnc3c(-c3ccc4ncn(C5CCCCC5)c4c3)n2)cc1
inactive: NCI-H23 lung 54.7% | NCI-H226 lung 66.1% | NCI-H322M lung 94.8% | NCI-H460 lung 62.2% | HOP-92 NSCLC 46.3% | NCI-H522 lung 41.9% | A549/ATCC NSCLC 66.7% | 786-0 renal 63.2% | COLO 205 colon 79.3%

Cc1ccc(S(=O)(=O)N/N=C2\CC3CCC2C3)cc1 (centres undefined)
inactive: NCI-H23 lung 117% | NCI-H226 lung 96.8% | NCI-H322M lung 99.3% | NCI-H460 lung 107% | HOP-92 NSCLC 87.2% | NCI-H522 lung 96.7% | A549/ATCC NSCLC 105% | 786-0 renal 100% | COLO 205 colon 113%

COc1cccc2c1nc1cccc(OC)c1[n+]2[O-]
active: NCI-H23 lung 9.62%
inactive: NCI-H226 lung 71.2% | NCI-H322M lung 78.6% | NCI-H460 lung 14.1% | NCI-H522 lung 20.2% | A549/ATCC NSCLC 36.8% | 786-0 renal 32.5% | COLO 205 colon 77.9%

Cn1cnc2nc[nH]c2c1=S
inactive: NCI-H23 lung 98.7% | NCI-H226 lung 98.2% | NCI-H322M lung 101% | NCI-H460 lung 108% | HOP-92 NSCLC 75.2% | NCI-H522 lung 86.5% | 786-0 renal 101% | COLO 205 colon 116%

CCOC(=O)c1ccc2n1CCCc1cnc(NC(C)=O)nc1-2
inactive: NCI-H23 lung 112% | NCI-H226 lung 82.4% | NCI-H322M lung 110% | NCI-H460 lung 112% | NCI-H522 lung 97% | A549/ATCC NSCLC 109% | 786-0 renal 99.4% | COLO 205 colon 122%

Cc1nc(N)sc1C(=O)NCCO
inactive: NCI-H23 lung 106% | NCI-H226 lung 97.2% | NCI-H322M lung 127% | NCI-H460 lung 115% | NCI-H522 lung 34.5% | A549/ATCC NSCLC 111% | 786-0 renal 129% | COLO 205 colon 126%

CC(=O)OCC1O[C@@H](OC(C)=O)[C@@H](NC(=O)NS(=O)(=O)c2ccccc2)C(OC(C)=O)[C@@H]1OC(C)=O (some centres undefined)
inactive: NCI-H23 lung 113% | NCI-H226 lung 99.7% | NCI-H322M lung 98.7% | NCI-H460 lung 117% | NCI-H522 lung 96% | A549/ATCC NSCLC 106% | 786-0 renal 98.3% | COLO 205 colon 120%

COc1cc(-c2cc3cnccc3c3nc(N)c4ccncc4c23)cc(OC)c1OC
inactive: NCI-H23 lung 64.3% | NCI-H226 lung 56.1% | NCI-H322M lung 58.7% | NCI-H460 lung 54.9% | NCI-H522 lung 57.1% | A549/ATCC NSCLC 42.5% | 786-0 renal 24.8%

CCOC(=O)C1C(=O)C(=O)N(C(C)C)C1C(=O)OCC (centres undefined)
inactive: NCI-H23 lung 97.3% | NCI-H226 lung 100% | NCI-H322M lung 104% | NCI-H460 lung 106% | HOP-92 NSCLC 83% | NCI-H522 lung 118% | 786-0 renal 107% | COLO 205 colon 118%

Clc1ccc(N/N=C/c2ccccn2)nc1
active: NCI-H23 lung 6.51% | NCI-H226 lung -12.3% | NCI-H460 lung 3.11% | 786-0 renal 7.14%
inactive: NCI-H322M lung 23.6% | NCI-H522 lung 37.5% | A549/ATCC NSCLC 11.2% | COLO 205 colon 13.6%

O=C(/C=C\c1ccccc1Cl)c1ccccc1
inactive: NCI-H23 lung 91.9% | NCI-H226 lung 86.2% | NCI-H322M lung 104% | NCI-H460 lung 95.4% | HOP-92 NSCLC 112% | NCI-H522 lung 100% | 786-0 renal 93.9% | COLO 205 colon 120%

O=C1N/C(=N\c2nnc(-c3ccc(O)cc3)s2)S/C1=C\c1ccccc1O
inactive: NCI-H23 lung 95.2% | NCI-H226 lung 99.6% | NCI-H322M lung 91.9% | NCI-H460 lung 102% | NCI-H522 lung 93.6% | A549/ATCC NSCLC 103% | 786-0 renal 97.5% | COLO 205 colon 114%

CC1(C)CC(=O)C2=C(C1)Oc1nc(N)c(C#N)c(N)c1C2c1ccc(F)cc1 (centres undefined)
inactive: NCI-H23 lung 133% | NCI-H226 lung 106% | NCI-H322M lung 123% | NCI-H460 lung 117% | NCI-H522 lung 146% | A549/ATCC NSCLC 110% | 786-0 renal 94.2% | COLO 205 colon 127%

CCCCCCCCCCCCCCCCCC1=NCCN1CCNC(C)=O
inactive: NCI-H23 lung 93% | NCI-H226 lung 100% | NCI-H322M lung 90.6% | NCI-H460 lung 50.5% | NCI-H522 lung 98.8% | A549/ATCC NSCLC 79.3% | 786-0 renal 92.3% | COLO 205 colon 92.6%

CCCCCc1ccnc(CC(=O)c2ccc(OC)cc2)c1
inactive: NCI-H23 lung 93.8% | NCI-H226 lung 88.6% | NCI-H322M lung 104% | NCI-H460 lung 95.2% | HOP-92 NSCLC 69.5% | NCI-H522 lung 66.6% | 786-0 renal 98.9% | COLO 205 colon 87.3%

CC[C@H](Nc1ncnc2nc[nH]c12)c1nc2cccc(NCc3ccc(C(=O)NO)nc3)c2c(=O)n1-c1ccccc1
inactive: NCI-H23 lung 41.1% | NCI-H226 lung 66.7% | NCI-H322M lung 77.7% | NCI-H460 lung 24.6% | NCI-H522 lung 22.9% | A549/ATCC NSCLC 68.2% | 786-0 renal 59.1%

CCN(CC)CCCC(C)Nc1c(C)cnc2cc(Cl)c(C)cc12 (centres undefined)
inactive: NCI-H23 lung 91.9% | NCI-H226 lung 96.2% | NCI-H322M lung 87.6% | NCI-H460 lung 90.2% | NCI-H522 lung 82.3% | A549/ATCC NSCLC 103% | 786-0 renal 64.7% | COLO 205 colon 72.2%

CC(O)C(N)=O (centres undefined)
inactive: NCI-H23 lung 95.6% | NCI-H226 lung 102% | NCI-H322M lung 108% | NCI-H460 lung 105% | NCI-H522 lung 102% | A549/ATCC NSCLC 109% | 786-0 renal 98.8% | COLO 205 colon 104%

N=C(N)c1ccc(-c2ccc(-c3ccc(F)cc3)s2)cc1
active: NCI-H23 lung -91.8% | NCI-H226 lung -77.3% | NCI-H322M lung -91.2% | NCI-H460 lung -88.9% | NCI-H522 lung -58.9% | A549/ATCC NSCLC -74.2% | 786-0 renal -82.1%

CC(=O)N1N=C(c2ccc(Cl)cc2)CC1c1cn(-c2ccccc2)nc1-c1ccc([N+](=O)[O-])cc1 (centres undefined)
inactive: NCI-H23 lung 101% | NCI-H226 lung 93.6% | NCI-H322M lung 83.1% | NCI-H460 lung 101% | NCI-H522 lung 103% | A549/ATCC NSCLC 108% | 786-0 renal 104% | COLO 205 colon 93.9%

O=C(N/N=C\c1ccc(-c2ccc(Br)cc2)o1)c1cc2oc(-c3cccc(C(F)(F)F)c3)cc2[nH]1
inactive: NCI-H23 lung 96.8% | NCI-H226 lung 106% | NCI-H322M lung 70.6% | NCI-H460 lung 91.5% | HOP-92 NSCLC 111% | NCI-H522 lung 122% | A549/ATCC NSCLC 38.3% | COLO 205 colon 107%

COc1ccc2oc(=O)cc(CN3C(=O)S/C(=C\c4ccc(Cl)cc4)C3=O)c2c1
inactive: NCI-H23 lung 90.9% | NCI-H226 lung 92.3% | NCI-H322M lung 104% | NCI-H460 lung 102% | NCI-H522 lung 79.6% | A549/ATCC NSCLC 97.9% | 786-0 renal 93.1% | COLO 205 colon 136%

N=c1c2c(=O)n3c(nc2nc2sc4ccc(Cl)cc4n12)-c1ccccc1Sc1ccccc1-3
inactive: NCI-H226 lung 29.1% | NCI-H322M lung 16.4% | NCI-H460 lung 10.7% | NCI-H522 lung 12.9% | A549/ATCC NSCLC 22.4% | 786-0 renal 24.6% | COLO 205 colon 11.9%
active: NCI-H23 lung 8.13%

COc1nc(OC)nc(-c2cc(-c3cc(OC)c(OC)c(OC)c3)no2)n1
inactive: NCI-H23 lung 101% | NCI-H226 lung 92.8% | NCI-H322M lung 115% | NCI-H460 lung 101% | NCI-H522 lung 95.7% | A549/ATCC NSCLC 88.8% | 786-0 renal 93.9%

COc1cc(/C=C/C(=O)c2ccc(F)cc2)ccc1OCCCCOc1cc2c(cc1OC)C(=O)N1CCCC1C=N2 (centres undefined)
active: NCI-H23 lung -33.9% | NCI-H226 lung -8.87% | NCI-H460 lung -49.5% | HOP-92 NSCLC -43.9% | NCI-H522 lung -61.1% | COLO 205 colon -45.2%
inactive: NCI-H322M lung 88.1% | A549/ATCC NSCLC 45.9%

C/C(=N\Nc1ccc(Cl)cn1)c1ccc2ccccc2n1
active: NCI-H226 lung -5.19% | NCI-H460 lung 3.21% | A549/ATCC NSCLC 4.29% | COLO 205 colon 9.81%
inactive: NCI-H23 lung 21% | NCI-H322M lung 16.4% | NCI-H522 lung 11.9% | 786-0 renal 12.9%

Oc1ccccc1/C=N/N=C/c1c(O)ccc2ccccc12
inactive: NCI-H23 lung 82% | NCI-H226 lung 90.8% | NCI-H322M lung 107% | NCI-H460 lung 88% | NCI-H522 lung 84% | A549/ATCC NSCLC 95.6% | 786-0 renal 107% | COLO 205 colon 104%
